As usually defined, the AC50 is the concentration giving half of the maximal activity seen.

A short description of test [1]: ATG_CRE_CIS: Attagene CIS-FACTORIAL HepG2 Assay for human cAMP Responsive Element (CRE) binding protein 3 (AID 2282926). Conditions: HepG2 CRE cis-reporter, Attagene multiplexed mRNA; actives raise or lower the signal. A digest of the protocol: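 HepG2 cells transiently transfected with cis-element-driven multiple reporter transcription units; CRE reporter mRNA measured 24 h after dosing by RT-PCR, 6-FAM labelling, HpaI digestion and capillary electrophoresis. Bidirectional fit versus DMSO baseline.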

Test [2] has as its target CCAAT/enhancer-binding protein beta (Homo sapiens) (UniProt P17676). The experiment in a line: ATG_C_EBP_CIS: Attagene CIS-FACTORIAL HepG2 Assay for human CCAAT/Enhancer Binding Protein (C/EBP) beta (AID 2282927). To be noted: HepG2 Attagene cis-factorial transcription factor reporter; actives raise or lower the signal. A digest of the protocol: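 Changes in reporter mRNA, rather than exogenous chimeric receptor activity, reflect native C/EBP signalling in transfected HepG2 cells dosed for 24 h; transcripts are detected by RT-PCR and capillary electrophoresis.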

Test [3] can be described thus: ATG_CMV_CIS: Attagene CIS-FACTORIAL HepG2 Assay for human CMV (Internal Marker) (AID 2282928).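 Further: endpoint acts as a background internal control marker rather than a target.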 To be noted: HepG2 CMV promoter reporter, transcription factor profiling; actives raise or lower the signal. Put shortly:
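Cell system: HepG2, transiently transfected multiple reporter units under cis promoters. Exposure: 24 h. Detection: RT-PCR, FAM labeling, HpaI digestion, capillary electrophoresis. Analysis: bidirectional, DMSO baseline.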

Test [4] can be described thus: ATG_AP_1_CIS: Attagene CIS-FACTORIAL HepG2 Assay for human Activator Protein 1 (AP-1) (AID 2282931). Conditions: HepG2 Attagene cis-factorial AP-1 reporter mRNA; actives raise or lower the signal. Put shortly: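 Multiplexed HepG2 reporter assay, 24 h dosing. mRNA induction detected by RT-PCR plus capillary electrophoresis. Activity fitted in both directions against DMSO.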

Test [5] in a line: ATG_AP_2_CIS: Attagene CIS-FACTORIAL HepG2 Assay for human Activator Protein 2 (AP-2) (AID 2282932). To be noted: HepG2 AP-2 cis-reporter, Attagene transcription factor profiling; actives raise or lower the signal. Put shortly: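 Step one: transient transfection of HepG2 with reporter transcription units. Step two: 24 h chemical exposure. Step three: RNA extraction, RT-PCR, labelled fragment analysis by capillary electrophoresis; DMSO serves as baseline.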

Test [6] can be described thus: ATG_BRE_CIS: Attagene CIS-FACTORIAL HepG2 Assay for human Bone Morphogenetic Protein (BMP) Response Element (BRE) (AID 2282933). To be noted: HepG2 BMP response element reporter, Attagene transcription factor profiling; actives raise or lower the signal. Put shortly: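 Endogenous transcription factor activity read in transiently transfected HepG2 cells after 24 h chemical exposure. Bidirectional curve fitting against DMSO; readout is reporter transcript level by RT-PCR with capillary electrophoresis of labelled products.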

The target in test [7] is Transcription factor E2F1 (Homo sapiens) (UniProt Q01094). The experiment in a line: ATG_E2F_CIS: Attagene CIS-FACTORIAL HepG2 Assay for human E2F Transcription Factor 1 (AID 2282935). To be noted: HepG2 Attagene cis-reporter, E2F reporter RNA transcripts; actives raise or lower the signal. A digest of the protocol:
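Total RNA from 24 h-treated, reporter-transfected HepG2 cells undergoes DNase I treatment, oligo(dT) reverse transcription, PCR and 6-FAM primer extension before capillary electrophoresis.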

Test [8] can be described thus: ATG_E_Box_CIS: Attagene CIS-FACTORIAL HepG2 Assay for human Enhancer Box (E-box) (AID 2282936). Conditions: HepG2 E-box cis-reporter transcription, actives raise or lower the signal. Put shortly:
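DMSO served as negative control and baseline for bidirectional fitting. Human hepatoma HepG2 cells, transiently transfected with cis-reporter constructs, were dosed 24 h; reporter mRNA read by RT-PCR and capillary electrophoresis.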

A short description of test [9]: ATG_M_61_CIS: Attagene CIS-FACTORIAL HepG2 Assay for M61 Transcription Factor (Internal Marker) (AID 2282937). To be noted: HepG2 Attagene CIS-FACTORIAL M61 internal marker reporter; actives raise or lower the signal. A digest of the protocol:
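Endogenous transcription factor activity in HepG2 is read through transiently transfected cis-element reporter units. After 24 h dosing, RNA undergoes reverse transcription, PCR and primer extension with 6-FAM before capillary electrophoresis; DMSO-referenced bidirectional fit.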

The nature of test [10]: ATG_EGR_CIS: Attagene CIS-FACTORIAL HepG2 Assay for human Early Growth Response 1 (EGR1) (AID 2282938). To be noted: HepG2 Attagene CIS-FACTORIAL EGR reporter mRNA; actives raise or lower the signal. Put shortly:
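Activity is taken as induction or loss of reporter mRNA versus DMSO, fitted bidirectionally. Transcripts from cis-regulated reporter units in transiently transfected HepG2 were measured after 24 h by RT-PCR with capillary electrophoresis.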

A short description of test [11]: ATG_M_19_CIS: Attagene CIS-FACTORIAL HepG2 Assay for M19 Transcription Factor (Internal Marker) (AID 2282939). To be noted: HepG2 Attagene CIS-FACTORIAL M19 internal marker reporter; actives raise or lower the signal. A digest of the protocol:
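Internal marker readout, fitted in both directions against DMSO, from HepG2 cells carrying transfected cis-element reporter constructs; RT-PCR and capillary electrophoresis of reporter mRNA after 24 h exposure.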

The nature of test [12]: ATG_GATA_CIS: Attagene CIS-FACTORIAL HepG2 Assay for human GATA Binding Protein (AID 2282944). To be noted: HepG2 GATA cis-element reporter, Attagene multiplex mRNA; actives raise or lower the signal. A digest of the protocol: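 Reporter transcripts from a GATA cis-regulated unit, among multiplexed reporters in transfected HepG2 cells, were measured by RT-PCR with capillary electrophoresis after 24 h dosing. Induction or loss scored relative to DMSO.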

The nature of test [13]: ATG_GLI_CIS: Attagene CIS-FACTORIAL HepG2 Assay for human Zinc Finger Protein GLI1 (AID 2282945). To be noted: HepG2, Attagene cis-factorial reporter mRNA, GLI element; actives raise or lower the signal. Put shortly:
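Bidirectional curve fits relative to DMSO, using reporter mRNA levels from RT-PCR plus capillary electrophoresis. Cells were HepG2 transiently carrying cis-regulated reporter constructs, harvested 24 h after dosing.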

Test [14] is described as follows: ATG_ISRE_CIS: Attagene CIS-FACTORIAL HepG2 Assay for human Interferon Regulatory Factor 1 (IRF1) binding to an Interferon-Stimulated Response Element (ISRE) (AID 2282948). Conditions: HepG2 ISRE cis-reporter (Attagene), mRNA transcription readout; actives raise or lower the signal. Put shortly:
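Quantitation relies on labelled RT-PCR fragments separated by capillary electrophoresis. Human HepG2 cells bearing cis-promoter reporter constructs were treated 24 h; DMSO served as baseline for bidirectional fitting.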

Test [15] is described as follows: ATG_M_32_CIS: Attagene CIS-FACTORIAL HepG2 Assay for M32 Transcription Factor (Internal Marker) (AID 2282949).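 Further: background control marker of the multiplexed CIS panel rather than a real target.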 To be noted: HepG2 Attagene cis-factorial M32 reporter, mRNA; actives raise or lower the signal. Put shortly:
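Following 24 h chemical exposure of HepG2 cells transiently expressing cis-promoter reporter constructs, reporter transcript levels were determined by RT-PCR with fluorescent labelling and capillary electrophoresis, then fitted bidirectionally against DMSO.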

Test [16] is described as follows: ATG_MRE_CIS: Attagene CIS-FACTORIAL HepG2 Assay for human Metal Responsive Element (MRE) (AID 2282954). Conditions: HepG2 MRE cis-reporter transcription, Attagene multiplex; actives raise or lower the signal. A digest of the protocol:
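After a 24 h chemical exposure, transiently transfected HepG2 cells yield RNA whose reporter sequences are amplified, FAM-labelled and sized by capillary electrophoresis. Curves are fitted bidirectionally relative to DMSO.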

The target of test [17] is Paired box protein Pax-6 (Homo sapiens) (UniProt P26367). The experiment in a line: ATG_Pax6_CIS: Attagene CIS-FACTORIAL HepG2 Assay for human Paired Box 6 (PAX6) (AID 2282956). To be noted: HepG2 CIS-FACTORIAL PAX6 reporter transcription, RNA readout; actives raise or lower the signal. A digest of the protocol: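 After twenty-four hours of chemical exposure, transfected HepG2 cells are harvested for RNA. Cis-promoter reporter transcripts are amplified, fluorescently labelled and sized by capillary electrophoresis, with gain and loss of signal scored against DMSO.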

Test [18] is described as follows: ATG_PXRE_CIS: Attagene CIS-FACTORIAL HepG2 Assay for human Pregnane X Receptor Element (PXRE) (AID 2282957). To be noted: HepG2 Attagene CIS-FACTORIAL PXRE reporter, mRNA; actives raise or lower the signal. A digest of the protocol:
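HepG2 cells transiently transfected with cis-element-driven multiplexed reporter units; after 24 h chemical exposure, reporter mRNA measured by RT-PCR, 6-FAM labelling, HpaI digestion and capillary electrophoresis. Bidirectional fitting relative to DMSO.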

The target of test [19] is Transcription factor Sp1 (Homo sapiens) (UniProt P08047). The experiment in a line: ATG_Sp1_CIS: Attagene CIS-FACTORIAL HepG2 Assay for human Specificity Protein 1 (Sp1) (AID 2282961). To be noted: HepG2 Sp1 cis-reporter transcription, actives raise or lower the signal. Put shortly: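 Cells: HepG2, transiently transfected with cis-regulated multiplexed reporters. Exposure: 24 h. Detection: reporter transcripts amplified, fluorescently labeled, restriction-digested and sized by capillary electrophoresis. Analysis: bidirectional fit relative to DMSO.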

Test [20] has as its target Signal transducer and activator of transcription 3 (Homo sapiens) (UniProt P40763). The experiment in a line: ATG_STAT3_CIS: Attagene CIS-FACTORIAL HepG2 Assay for human Signal Transducer and Activator of Transcription 3 (STAT3) (AID 2282963). To be noted: HepG2, Attagene cis-factorial STAT3 reporter transcription; actives raise or lower the signal. A digest of the protocol:
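After a 24 h compound incubation, total RNA from MRTU-transfected HepG2 cells was converted to cDNA and reporter sequences PCR-amplified, labelled and profiled by capillary electrophoresis. Gain and loss of signal were referenced to DMSO.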

The source made the active and inactive calls. How the source made its calls: active means hit-call score of the fitted dose curve at least 0.9, where 1 is the maximum; inactive means score below 0.9.

Sequence of Signal transducer and activator of transcription 3 (Homo sapiens) (P40763 whole entry, looked up): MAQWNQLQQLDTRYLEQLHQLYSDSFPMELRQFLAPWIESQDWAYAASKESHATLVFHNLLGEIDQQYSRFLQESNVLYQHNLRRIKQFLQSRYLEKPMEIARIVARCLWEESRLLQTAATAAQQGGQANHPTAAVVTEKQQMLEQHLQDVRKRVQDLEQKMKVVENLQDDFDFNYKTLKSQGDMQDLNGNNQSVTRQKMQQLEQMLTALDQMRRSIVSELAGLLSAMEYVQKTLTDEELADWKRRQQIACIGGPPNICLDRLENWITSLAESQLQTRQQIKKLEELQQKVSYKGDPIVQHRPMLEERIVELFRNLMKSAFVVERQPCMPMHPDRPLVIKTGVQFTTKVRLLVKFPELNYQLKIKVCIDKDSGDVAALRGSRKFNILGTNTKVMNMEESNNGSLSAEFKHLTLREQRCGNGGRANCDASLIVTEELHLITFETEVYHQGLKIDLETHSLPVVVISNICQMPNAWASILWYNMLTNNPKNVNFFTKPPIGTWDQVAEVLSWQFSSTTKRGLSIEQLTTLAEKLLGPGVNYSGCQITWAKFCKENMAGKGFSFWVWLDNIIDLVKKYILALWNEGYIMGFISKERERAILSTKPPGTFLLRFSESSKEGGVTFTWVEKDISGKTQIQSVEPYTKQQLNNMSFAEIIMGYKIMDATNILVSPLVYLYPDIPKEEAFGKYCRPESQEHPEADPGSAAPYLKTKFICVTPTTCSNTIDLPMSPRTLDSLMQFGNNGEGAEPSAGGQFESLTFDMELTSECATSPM
Sequence of Transcription factor E2F1 (Homo sapiens) (Q01094 whole entry, looked up): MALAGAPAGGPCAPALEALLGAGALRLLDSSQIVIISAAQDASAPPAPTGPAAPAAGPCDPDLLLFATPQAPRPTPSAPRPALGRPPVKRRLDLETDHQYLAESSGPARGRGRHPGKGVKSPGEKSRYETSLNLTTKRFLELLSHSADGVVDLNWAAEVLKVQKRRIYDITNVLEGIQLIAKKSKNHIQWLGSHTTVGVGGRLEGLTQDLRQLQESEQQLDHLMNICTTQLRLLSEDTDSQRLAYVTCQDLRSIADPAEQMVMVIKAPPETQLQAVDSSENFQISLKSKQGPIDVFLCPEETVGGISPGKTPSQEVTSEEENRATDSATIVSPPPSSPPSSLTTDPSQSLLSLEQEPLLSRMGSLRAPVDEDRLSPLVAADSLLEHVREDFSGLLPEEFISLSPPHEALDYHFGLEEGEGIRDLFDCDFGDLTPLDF
Sequence of CCAAT/enhancer-binding protein beta (Homo sapiens) (P17676 whole entry, looked up): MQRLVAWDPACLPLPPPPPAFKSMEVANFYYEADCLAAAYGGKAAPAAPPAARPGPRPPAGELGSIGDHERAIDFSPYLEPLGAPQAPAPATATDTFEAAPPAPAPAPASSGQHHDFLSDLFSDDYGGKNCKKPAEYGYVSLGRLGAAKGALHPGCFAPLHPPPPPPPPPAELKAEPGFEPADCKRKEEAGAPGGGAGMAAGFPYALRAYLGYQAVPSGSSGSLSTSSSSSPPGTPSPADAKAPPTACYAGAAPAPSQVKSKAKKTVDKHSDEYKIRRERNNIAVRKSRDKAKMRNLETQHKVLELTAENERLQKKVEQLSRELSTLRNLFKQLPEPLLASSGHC
Sequence of Transcription factor Sp1 (Homo sapiens) (P08047 whole entry, looked up): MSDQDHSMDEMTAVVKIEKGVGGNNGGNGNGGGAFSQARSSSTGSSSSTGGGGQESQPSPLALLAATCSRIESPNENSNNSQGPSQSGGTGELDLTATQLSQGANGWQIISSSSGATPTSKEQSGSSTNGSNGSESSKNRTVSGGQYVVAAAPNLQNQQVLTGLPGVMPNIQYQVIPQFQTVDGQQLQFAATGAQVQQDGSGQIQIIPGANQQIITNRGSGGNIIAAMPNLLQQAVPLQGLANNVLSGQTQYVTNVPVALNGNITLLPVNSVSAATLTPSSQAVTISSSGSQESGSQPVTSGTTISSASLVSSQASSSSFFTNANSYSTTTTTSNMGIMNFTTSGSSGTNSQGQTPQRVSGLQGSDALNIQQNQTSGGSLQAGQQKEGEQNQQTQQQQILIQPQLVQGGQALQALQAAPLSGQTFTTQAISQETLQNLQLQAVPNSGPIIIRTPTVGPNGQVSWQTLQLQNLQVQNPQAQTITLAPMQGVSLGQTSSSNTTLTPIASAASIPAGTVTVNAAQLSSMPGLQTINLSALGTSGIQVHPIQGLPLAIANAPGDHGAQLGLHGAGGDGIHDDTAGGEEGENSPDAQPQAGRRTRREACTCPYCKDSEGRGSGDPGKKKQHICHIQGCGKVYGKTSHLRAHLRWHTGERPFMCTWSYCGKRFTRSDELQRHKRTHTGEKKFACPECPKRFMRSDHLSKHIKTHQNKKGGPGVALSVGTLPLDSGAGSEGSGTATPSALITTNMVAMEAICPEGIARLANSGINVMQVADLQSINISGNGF
Sequence of Paired box protein Pax-6 (Homo sapiens) (P26367 whole entry, looked up): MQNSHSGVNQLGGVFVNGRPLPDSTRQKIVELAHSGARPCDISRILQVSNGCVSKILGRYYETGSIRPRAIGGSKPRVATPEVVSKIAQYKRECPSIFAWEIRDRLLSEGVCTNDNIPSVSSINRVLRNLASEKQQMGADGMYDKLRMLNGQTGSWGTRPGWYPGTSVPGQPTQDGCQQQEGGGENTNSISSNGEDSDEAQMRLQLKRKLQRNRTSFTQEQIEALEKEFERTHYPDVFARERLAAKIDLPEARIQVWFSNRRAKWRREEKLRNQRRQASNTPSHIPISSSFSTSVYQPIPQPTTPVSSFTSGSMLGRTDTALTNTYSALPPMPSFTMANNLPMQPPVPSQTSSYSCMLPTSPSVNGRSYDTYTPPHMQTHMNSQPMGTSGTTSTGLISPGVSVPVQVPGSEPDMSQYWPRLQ

With `OCCc1ccccn1`, the molecule was classed as inactive in test [1], in [2], in [3], in test [4], in [5] and in test [6]. In addition, the outcome in [7], in [8], in test [9], in test [10], in test [11] and in [12] was inactive. The call in test [13], in [14], in test [15], in test [16], in [17] and in [18] was inactive. The outcome in [19] and in [20] was inactive.
As to `Nc1ccc(S(=O)(=O)Nc2cnc3ccccc3n2)cc1`, the molecule was called inactive in test [1], in test [2], in [3], in [4], in [5] and in test [6]. Moreover, the molecule was called inactive in [7], in test [8], in test [9], in test [10], in [11] and in [12]. The result in test [13], in [14], in [15], in test [16], in test [17] and in test [18] was inactive. Further, the call in test [19] and in test [20] was inactive.
In the case of `CCCN[C@H]1CCc2nc(N)sc2C1`, the molecule was classed as inactive in test [1], in [2], in [3], in [4], in [5] and in [6]. Also, the call in [7], in test [8], in [9], in test [10], in test [11] and in [12] was inactive. Further, the molecule was called inactive in test [13], in [14], in test [15], in test [16], in test [17] and in test [18]. Also, the molecule was called inactive in [19] and in test [20].
For `O=C(C(=O)c1ccccc1)c1ccccc1`, the result in test [1], in test [2], in test [3], in [4], in test [5] and in test [6] was inactive. In addition, the molecule was called inactive in [7], in test [8], in test [9], in test [10], in test [11] and in test [12]. The molecule was called inactive in test [13], in [14], in test [15], in [16], in test [17] and in test [19]. In addition, the molecule was called inactive in test [20]. In test [18], the AC50 was 42.8 µM (active).
Take `O=C(CC(C(=O)OC1CCCCC1)S(=O)(=O)O)OC1CCCCC1` (stereo not given): the outcome in [1], in [2], in test [3], in test [4], in test [5] and in [6] was inactive. The result in test [7], in [8], in [9], in [10], in test [11] and in [12] was inactive. Moreover, the molecule was called inactive in test [13], in [14], in test [15], in [16], in test [17] and in test [19]. In addition, the molecule was called inactive in [20]. Further, the AC50 in test [18] was 9.51 µM (active).
`NC(N)=Nc1nc(CSCCC(N)=NS(N)(=O)=O)cs1`: the outcome in test [1], in test [2], in [3], in [4], in [5] and in test [6] was inactive. In addition, the outcome in test [7], in [8], in [9], in [10], in [12] and in test [13] was inactive. Further, the outcome in test [14], in [15], in test [16], in test [17], in [18] and in [19] was inactive. Moreover, in test [20], the outcome was inactive. In test [11], the concentration at half-maximal activity (AC50) is 153 µM (active).
As for `O=C(O)/C=C/C(=O)O`, the molecule was classed as inactive in test [1], in test [2], in test [3], in test [4], in test [5] and in test [6]. Besides, the result in test [7], in [8], in [9], in test [10], in [11] and in test [12] was inactive. The result in test [13], in test [14], in test [15], in test [16], in [17] and in [18] was inactive. Besides, the molecule was called inactive in [19] and in test [20].

Source of the values: PubChem BioAssay (EPA / NIEHS).
